Records with an inconclusive call do not appear. Calls of active or inactive are those of the source. Unless noted, calls follow the shape of the dose curve; as a rule, active = well fitted curve in either direction with a large enough effect (not every such curve was filed as active); inconclusive = small, poorly fitted or top-dose-only effect, or another doubt; inactive = flat fitted curve, though single readings scatter.
Columns and labels:
[1] = target: Lysosomal acid glucosylceramidase (Homo sapiens) (UniProt P04062); assay: Glucocerebrosidase-p2 (AID 348; in the data active = potency below about 10 µM; also: potency is read from the fitted curve at half-maximal effect); conditions: purified GBA, blue fluorogenic substrate, 40 min
In short: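 Compounds titrated from 0.6 nM upwards against 0.2 nM enzyme in pH 5.9 citric acid/KH2PO4, taurocholate, tween-20; blue fluorogenic substrate 80 uM, 40 min room temperature, stopped and read Ex 365/Em 440 for AC50.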

[2] = AP1 Signaling Pathway (AID 357); conditions: ME-180 AP-1-bla reporter, EGF-induced, beta-lactamase ratio, 5 h; at 7.69 µM (top of the series) unless noted; also: % is scaled to controls: 0 for no effect and ±100 for the full control effect
In short: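 AP-1-bla ME-180 cells with beta-lactamase reporter under AP-1 response element, stimulated with EC50 EGF; compounds titrated, 5 hours at 37 degrees Celsius. CCF4 read at 460/530 nm ratio; positive and negative modulators judged by AC50.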

[3] = target: Cytochrome P450 1A2 (Homo sapiens) (UniProt P05177); assay: p450-cyp1a2 (AID 410; calls by dose curve; also: potency is read from the fitted curve at half-maximal effect;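 as to activity change, negative = inhibition: -100% = full effect of reference inhibitor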); conditions: recombinant CYP1A2, luciferin-ME demethylation, luminescence; series mostly up to 57 µM
In short: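 Human CYP1A2 (20nM) demethylated Luciferin-ME at its Km (100uM) in 100mM KPO4. After 10 min compound preincubation, NADPH regeneration ran the reaction 60 min at room temperature. Luciferin was read by luminescence, normalized to 57 uM furafylline.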

[4] = NFAT Signaling Pathway (AID 444); conditions: Jurkat NFAT-bla M1, carbachol, beta-lactamase ratio, 5 h; at 7.69 µM (top of the series) unless noted;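 also: carbachol stimulus at about its EC50 of 1 µM final; % is scaled to controls: 0 for no effect and ±100 for the full control effect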
In short: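 Read-out: CCF4 FRET ratio (460 nm/530 nm) after 1 h RT dye loading, used for %activity and AC50 from titration series. Cells: Jurkat NFAT-β-lactamase/M1 line, treated with compound plus 1 uM carbachol for 5 h, 37 °C.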

[5] = target: Glucocorticoid receptor (Homo sapiens) (UniProt P04150); assay: GR-EFC Redistribution (AID 451; calls by dose curve; also: potency is read from the fitted curve at half-maximal effect); conditions: CHO-K1 GR-EFC translocation, beta-gal luminescence, 2 h
In short: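 Translocation of GR-ED fusion to nuclear EA restores b-gal, read by luminescence after 1 h room-temperature detection. Engineered CHO-K1 biosensor cells, 1,000/well, exposed 2 h at 37 C to titrations up to 46 uM final.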

[6] = target: Mitogen-activated protein kinase 10 (Mus musculus) (UniProt Q61831); assay: JNK3 AlphaScreen Assay (AID 530); conditions: JNK3 lysate, c-Jun phosphorylation; series mostly up to 57.1 µM;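 also: kinase came from lysate of stimulated human HepG2 cells; signal reports phosphorylation of biotinylated GST-cJun 1-79 at Ser73 with 10 µM ATP; % is scaled to controls: 0 for no effect and ±100 for the full control effect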
In short: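 Room-temperature AlphaScreen kinase assay; pre-activated HepG2 lysate as JNK3 source, biotin-GST-cJun(1-79) substrate, 10 uM ATP, compound 15 min preincubation.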

[7] = target: 3',5'-cyclic-AMP phosphodiesterase 4B (Homo sapiens) (UniProt Q07343); assay: qHTS Assay for Inhibitors of PDE-IV (AID 607; active = well fitted activation curve with a large enough effect in the main read-out, with a control signal flat, not every such curve was filed as active; also: % of control where 0% means no effect); conditions: HEK293 ACTOne CNG channel cells, membrane potential fluorescence; series mostly up to 22.9 µM
In short: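 Live HEK293 cells with a modified cyclic nucleotide-gated (CNG) channel report intracellular cAMP via membrane-potential dye fluorescence (ex 535/em 590 nm). Endogenous PDE-IV was targeted. Compounds were tested at up to 22.9 uM final; RO 20-1724 100 uM served as control.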

[8] = target: Cytochrome P450 3A4 (Homo sapiens) (UniProt P08684); assay: qHTS Assay for Activators of Cytochrome P450 3A4 (AID 885; active = well fitted curve in the direction sought with a large enough effect; an effect the other way counts as inactive or inconclusive; also: nearly all actives have a fitted effect of over 65% in size); conditions: recombinant CYP3A4, Luciferin-PPXE luminescence, 60 min; series mostly up to 57.1 µM
In short: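 Quantitative HTS format: compounds preincubated with 20nM human CYP3A4 and Luciferin-PPXE substrate at KM, reaction started by NADPH regeneration, stopped after 60 min, luciferase luminescence read 20 min later.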

[9] = qHTS Assay for Lipid Storage Modulators (AID 1519; calls by dose curve); conditions: Drosophila S3 cells, BODIPY lipid droplet/cell ratio, laser cytometry, cells loaded with oleic acid; for activity change, negative = inhibition: at 57.5 µM (top of the series)
In short: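 Cells seeded at 5,000 per well were treated with compounds over a concentration series and loaded with oleic acid (400 uM, as added). Lipid droplet fluorescence (488 nm excitation, 500-530 nm channel) was read by laser-scanning cytometry and normalized to 20 uM Triacsin C.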

[10] = Stat Signaling Pathway (AID 446); conditions: ME-180 (cervical carcinoma) SIE beta-lactamase reporter, IL-6 stimulated, 5 h; at 7.69 µM (top of the series) unless noted;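 also: ME-180 cervical cancer cells given 40 pM IL-6 alongside compound; SIE-controlled beta-lactamase reporter measured as 460/530 nm FRET emission ratio; % is scaled to controls: 0 for no effect and ±100 for the full control effect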
In short: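 IL-6/STAT signaling read in ME-180 cells via an SIE beta-lactamase reporter. Stimulus was 40 pM IL-6 (its AC50) for 5 hrs, so both activation and inhibition register.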

[11] = target: Cytochrome P450 2D6 (Homo sapiens) (UniProt P10635); assay: qHTS Assay for Inhibitors and Substrates of Cytochrome P450 2D6 (AID 891; active = well fitted curve in the direction sought with a large enough effect; an effect the other way counts as inactive or inconclusive;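 also: luciferin methyl ether substrate demethylated by CYP2D6 with NADPH regeneration; % is scaled to controls: 0 for no effect and ±100 for the full control effect; nearly all actives have a fitted effect of over 60% in size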); conditions: recombinant CYP2D6, luciferin-ME EGE luminescence; series mostly up to 57.1 µM
In short: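 Human CYP2D6 (5 nM) with 30 uM Luciferin-ME EGE (at Km) in 100 mM KPO4, compound preincubated 10 min, then NADPH regeneration system for 60 min at room temperature. Luciferin read by luminescence; normalized to 1.43 uM quinidine.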

[12] = target: Glucocorticoid receptor (Homo sapiens) (UniProt P04150); assay: GR-GFP Redistribution (AID 450;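 active = compounds whose dose series gives a full or clear partial fitted curve of increased nuclear translocation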; also: potency is read from the fitted curve at half-maximal effect); conditions: U2OS GR-GFP nuclear translocation, laser cytometry, 2 h
[13] = target: Ubiquitin carboxyl-terminal hydrolase 1 (Homo sapiens) (UniProt O94782); assay: Inhibitors of USP1/UAF1: Pilot qHTS (AID 504865; active = well fitted curve in the direction sought with a large enough effect; an effect the other way counts as inactive or inconclusive;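 also: rhodamine fluorescence freed from ubiquitin-rhodamine substrate followed over time; top concentration of the series differs between compounds; % is scaled to controls: 0 for no effect and ±100 for the full control effect; nearly all actives have a fitted effect of over 35% in size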); conditions: purified USP1/UAF1, Ub-rhodamine cleavage fluorescence; series mostly up to 54.9 µM
In short: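 USP1/UAF1 complex (1nM) preincubated with compound 15 min at room temperature, then Ub-Rho substrate (150nM final) added. Fluorescence read kinetically at 480/540 nm, 6 reads every 60 seconds. Buffer: 50mM HEPES pH 7.8, 0.5mM EDTA, 0.1 mg/ml BSA, 1mM TCEP, 0.01% Tween-20.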

[14] = measured here: cell count channel max response
[15] = measured here: lipid channel max response

Ubiquitin carboxyl-terminal hydrolase 1 (Homo sapiens), sequence (O94782 whole entry, looked up): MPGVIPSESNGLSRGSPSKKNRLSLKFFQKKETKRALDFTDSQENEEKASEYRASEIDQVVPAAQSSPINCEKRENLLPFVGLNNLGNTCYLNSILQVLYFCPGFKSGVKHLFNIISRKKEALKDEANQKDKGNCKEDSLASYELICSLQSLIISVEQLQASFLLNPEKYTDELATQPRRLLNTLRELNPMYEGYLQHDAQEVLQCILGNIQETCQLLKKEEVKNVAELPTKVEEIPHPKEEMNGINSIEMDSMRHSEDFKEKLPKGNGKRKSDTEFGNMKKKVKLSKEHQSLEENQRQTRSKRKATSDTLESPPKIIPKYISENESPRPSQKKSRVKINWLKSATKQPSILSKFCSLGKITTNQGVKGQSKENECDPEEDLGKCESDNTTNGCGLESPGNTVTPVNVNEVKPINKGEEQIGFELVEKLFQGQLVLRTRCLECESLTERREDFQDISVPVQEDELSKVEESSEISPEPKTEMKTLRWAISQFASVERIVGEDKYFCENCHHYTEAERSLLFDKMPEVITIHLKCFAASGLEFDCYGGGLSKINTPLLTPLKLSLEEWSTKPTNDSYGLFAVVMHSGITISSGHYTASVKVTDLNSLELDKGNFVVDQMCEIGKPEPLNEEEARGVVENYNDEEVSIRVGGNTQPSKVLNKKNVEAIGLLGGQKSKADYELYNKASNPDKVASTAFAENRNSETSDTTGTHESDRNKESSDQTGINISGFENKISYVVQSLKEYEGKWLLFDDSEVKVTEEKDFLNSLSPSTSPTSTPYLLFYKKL
3',5'-cyclic-AMP phosphodiesterase 4B (Homo sapiens), sequence (Q07343 whole entry, looked up): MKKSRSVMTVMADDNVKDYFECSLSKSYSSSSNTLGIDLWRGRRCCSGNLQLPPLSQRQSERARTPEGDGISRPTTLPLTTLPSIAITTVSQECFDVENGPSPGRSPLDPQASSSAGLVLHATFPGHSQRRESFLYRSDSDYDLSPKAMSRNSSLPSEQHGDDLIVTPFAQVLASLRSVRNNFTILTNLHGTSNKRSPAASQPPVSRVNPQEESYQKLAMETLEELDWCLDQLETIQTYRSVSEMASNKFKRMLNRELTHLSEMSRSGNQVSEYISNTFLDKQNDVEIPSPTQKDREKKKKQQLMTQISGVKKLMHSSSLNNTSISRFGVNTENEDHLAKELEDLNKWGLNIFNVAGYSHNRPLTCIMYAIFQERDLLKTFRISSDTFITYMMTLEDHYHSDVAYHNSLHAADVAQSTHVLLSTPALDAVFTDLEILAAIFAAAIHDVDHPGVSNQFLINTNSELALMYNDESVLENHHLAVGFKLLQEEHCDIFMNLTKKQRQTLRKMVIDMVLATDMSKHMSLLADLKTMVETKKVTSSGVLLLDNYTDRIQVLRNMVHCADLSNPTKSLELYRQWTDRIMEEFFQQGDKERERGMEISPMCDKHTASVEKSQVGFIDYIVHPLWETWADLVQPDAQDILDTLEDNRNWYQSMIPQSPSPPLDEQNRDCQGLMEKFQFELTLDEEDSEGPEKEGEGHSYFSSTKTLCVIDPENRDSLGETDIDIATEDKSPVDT
Glucocorticoid receptor (Homo sapiens), sequence (P04150 whole entry, looked up, the tested form may be a part): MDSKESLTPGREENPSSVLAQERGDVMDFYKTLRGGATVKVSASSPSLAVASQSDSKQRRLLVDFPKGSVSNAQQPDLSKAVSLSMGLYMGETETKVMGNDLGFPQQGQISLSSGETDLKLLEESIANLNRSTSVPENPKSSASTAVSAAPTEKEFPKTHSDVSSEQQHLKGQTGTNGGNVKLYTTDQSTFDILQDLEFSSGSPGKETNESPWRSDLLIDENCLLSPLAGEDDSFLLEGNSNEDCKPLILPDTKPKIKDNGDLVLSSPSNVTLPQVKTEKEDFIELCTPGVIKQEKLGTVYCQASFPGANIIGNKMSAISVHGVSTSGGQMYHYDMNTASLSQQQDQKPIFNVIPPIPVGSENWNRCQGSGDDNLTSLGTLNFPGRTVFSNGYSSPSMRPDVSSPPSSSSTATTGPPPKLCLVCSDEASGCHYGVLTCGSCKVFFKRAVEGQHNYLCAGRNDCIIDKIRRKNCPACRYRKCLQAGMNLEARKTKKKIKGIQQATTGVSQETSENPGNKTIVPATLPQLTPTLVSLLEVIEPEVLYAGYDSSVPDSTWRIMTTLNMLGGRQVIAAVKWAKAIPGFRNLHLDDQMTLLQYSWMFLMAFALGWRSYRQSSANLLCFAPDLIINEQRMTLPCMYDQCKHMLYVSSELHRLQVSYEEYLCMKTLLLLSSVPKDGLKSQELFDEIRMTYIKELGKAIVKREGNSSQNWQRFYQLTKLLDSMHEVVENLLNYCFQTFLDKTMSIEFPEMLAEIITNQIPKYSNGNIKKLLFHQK
Cytochrome P450 1A2 (Homo sapiens), sequence (P05177 whole entry, looked up): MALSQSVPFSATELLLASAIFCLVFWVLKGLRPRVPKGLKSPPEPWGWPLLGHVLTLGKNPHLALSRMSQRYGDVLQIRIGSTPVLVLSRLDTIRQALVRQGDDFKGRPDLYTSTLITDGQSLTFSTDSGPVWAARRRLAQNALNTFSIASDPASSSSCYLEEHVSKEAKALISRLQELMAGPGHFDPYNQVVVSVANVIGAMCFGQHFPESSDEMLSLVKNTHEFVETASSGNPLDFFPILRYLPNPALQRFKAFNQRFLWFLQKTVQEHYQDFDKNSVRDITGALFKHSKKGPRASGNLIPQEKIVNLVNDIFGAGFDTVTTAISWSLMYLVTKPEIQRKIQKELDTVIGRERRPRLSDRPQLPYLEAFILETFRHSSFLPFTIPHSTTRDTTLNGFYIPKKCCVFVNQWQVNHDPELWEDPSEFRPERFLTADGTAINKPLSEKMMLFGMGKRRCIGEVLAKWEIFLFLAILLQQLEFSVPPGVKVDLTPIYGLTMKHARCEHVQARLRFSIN
Cytochrome P450 3A4 (Homo sapiens), sequence (P08684 whole entry, looked up): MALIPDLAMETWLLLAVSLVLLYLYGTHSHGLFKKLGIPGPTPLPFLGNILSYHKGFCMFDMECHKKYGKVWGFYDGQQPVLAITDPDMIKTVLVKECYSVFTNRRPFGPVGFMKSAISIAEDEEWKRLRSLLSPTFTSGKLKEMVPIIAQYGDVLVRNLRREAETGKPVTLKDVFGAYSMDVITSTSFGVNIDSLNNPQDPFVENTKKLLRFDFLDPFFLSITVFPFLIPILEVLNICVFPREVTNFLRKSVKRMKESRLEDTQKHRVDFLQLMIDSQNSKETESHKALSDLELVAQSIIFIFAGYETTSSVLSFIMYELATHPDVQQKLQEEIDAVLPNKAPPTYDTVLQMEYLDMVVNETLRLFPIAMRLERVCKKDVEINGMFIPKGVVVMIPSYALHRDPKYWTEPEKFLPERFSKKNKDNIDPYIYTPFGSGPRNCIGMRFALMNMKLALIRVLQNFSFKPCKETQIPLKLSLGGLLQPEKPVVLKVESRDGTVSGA
Lysosomal acid glucosylceramidase (Homo sapiens), sequence (P04062 whole entry, looked up): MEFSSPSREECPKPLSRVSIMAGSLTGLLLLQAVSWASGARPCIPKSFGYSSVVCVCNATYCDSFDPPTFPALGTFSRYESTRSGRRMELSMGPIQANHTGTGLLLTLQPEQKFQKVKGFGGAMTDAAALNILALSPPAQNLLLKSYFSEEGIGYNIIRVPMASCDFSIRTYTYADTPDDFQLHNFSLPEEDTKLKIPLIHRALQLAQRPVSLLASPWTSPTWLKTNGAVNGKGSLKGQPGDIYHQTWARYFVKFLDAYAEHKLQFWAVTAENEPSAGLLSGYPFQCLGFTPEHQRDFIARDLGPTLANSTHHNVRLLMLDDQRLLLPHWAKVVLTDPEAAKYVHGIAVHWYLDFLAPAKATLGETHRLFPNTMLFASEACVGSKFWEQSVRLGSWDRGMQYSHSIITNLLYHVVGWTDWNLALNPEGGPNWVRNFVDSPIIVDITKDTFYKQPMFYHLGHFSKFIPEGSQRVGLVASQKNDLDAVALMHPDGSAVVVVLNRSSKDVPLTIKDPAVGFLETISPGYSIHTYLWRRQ
Cytochrome P450 2D6 (Homo sapiens), sequence (P10635 whole entry, looked up): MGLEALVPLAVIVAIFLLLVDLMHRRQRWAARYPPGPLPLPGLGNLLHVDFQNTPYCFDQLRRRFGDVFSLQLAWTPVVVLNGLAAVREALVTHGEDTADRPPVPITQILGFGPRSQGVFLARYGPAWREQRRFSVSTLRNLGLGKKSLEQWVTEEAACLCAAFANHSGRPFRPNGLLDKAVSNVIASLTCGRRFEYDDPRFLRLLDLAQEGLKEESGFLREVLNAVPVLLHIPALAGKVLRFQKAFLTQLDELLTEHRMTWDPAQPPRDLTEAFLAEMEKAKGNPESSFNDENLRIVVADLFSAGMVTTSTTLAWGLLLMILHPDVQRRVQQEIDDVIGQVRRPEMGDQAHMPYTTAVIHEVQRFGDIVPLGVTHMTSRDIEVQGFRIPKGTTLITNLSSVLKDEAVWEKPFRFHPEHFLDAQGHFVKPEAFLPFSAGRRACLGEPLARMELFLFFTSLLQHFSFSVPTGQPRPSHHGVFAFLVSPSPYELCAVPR

N#Cc1ccccc1-c1cncnc1NCc1cccnc1
inactive: Potency [1] > 11.4 µM | activity change, negative = inhibition [2] -25.2% | activity change, negative = inhibition [4] 5.72% | Potency [5] > 46 µM | Potency [6] | Potency [7] | Potency [8] | activity change, negative = inhibition [9] 4.31%
12.5%: max response [9, 15]
active: Potency [3] 0.0631 µM
7.61%: max response [9, 14]

c1ccc(-c2ccc(N3CC[C@@]4(CCCNC4)C3)cc2)cc1
inactive: Potency [1] > 11.4 µM | activity change, negative = inhibition [2] 16.6% | activity change, negative = inhibition [4] 10.5% | Potency [5] > 46 µM | Potency [6] | Potency [7] | activity change, negative = inhibition [9] 4.33%
9.08%: max response [9, 14]
15.2%: max response [9, 15]
active: Potency [3] 12.6 µM

N#Cc1ccc(CN2CCC3(CC2)CCN(S(=O)(=O)c2ccccc2)CC3)cc1
10.8%: max response [9, 15]
11.7%: max response [9, 14]
inactive: Potency [1] > 11.4 µM | activity change, negative = inhibition [2] -18.1% | Potency [3] | activity, negative = inhibition [10] 1.33% | Potency [5] > 46 µM | Potency [6] | Potency [7] | Potency [8] | activity change, negative = inhibition [9] -0.545%

COCC(=O)N1CCC2(CC1)CN(Cc1nccs1)C2
inactive: Potency [1] > 11.4 µM | activity change, negative = inhibition [2] -21.4% | Potency [3] | Potency [5] > 46 µM | Potency [6] | Potency [7] | Potency [11] | activity change, negative = inhibition [9] 3.6%
13.5%: max response [9, 15]
4.27%: max response [9, 14]

COc1cccc(-c2nc(N3CCNCC3)c3ccccc3n2)c1
-11.1%: max response [9, 15]
-17.6%: max response [9, 14]
inactive: Potency [1] > 11.4 µM | activity change, negative = inhibition [2] 21.6% | activity change, negative = inhibition [4] -0.232% | activity, negative = inhibition [10] -3.15% | Potency [12] > 46 µM | Potency [5] > 46 µM | Potency [6] | Potency [7] | activity change, negative = inhibition [9] 5.82% | Potency [13]

Cc1cccc(CNc2cc(-c3cccc(NS(C)(=O)=O)c3)ncn2)c1
-3.48%: max response [9, 15]
-3.18%: max response [9, 14]
inactive: Potency [1] > 11.4 µM | activity change, negative = inhibition [4] 20% | activity, negative = inhibition [10] -17.8% | Potency [12] > 46 µM | Potency [5] > 46 µM | Potency [6] | Potency [7] | Potency [8] | activity change, negative = inhibition [9] -2.47% | Potency [13]
active: Potency [3] 10 µM

O=C(c1ccncc1)N1CCC[C@@]2(CCN(c3cccc(-c4ccccc4)c3)C2)C1
8.47%: max response [9, 14]
inactive: Potency [1] > 11.4 µM | activity change, negative = inhibition [2] -13.8% | activity change, negative = inhibition [4] -1.5% | activity, negative = inhibition [10] -6.3% | Potency [5] > 46 µM | Potency [7] | activity change, negative = inhibition [9] 1.7%
13%: max response [9, 15]

CN1CCN(c2nc(-c3cccc(NS(C)(=O)=O)c3)nc3ccccc23)CC1
8.93%: max response [9, 15]
inactive: Potency [1] > 11.4 µM | activity change, negative = inhibition [2] 2.06% | activity change, negative = inhibition [4] 7.49% | activity, negative = inhibition [10] -8.68% | Potency [12] > 46 µM | Potency [5] > 46 µM | Potency [6] | activity change, negative = inhibition [9] 4.29%
7.68%: max response [9, 14]

COc1ccccc1CNc1ncnc2ccc(-c3ccc(N(C)C)cc3)cc12
active: Potency [3] 0.794 µM
-18%: max response [9, 14]
-15%: max response [9, 15]
inactive: Potency [1] > 11.4 µM | activity, negative = inhibition [10] -7.61% | Potency [12] > 46 µM | Potency [5] > 46 µM | Potency [7] | Potency [8] | activity change, negative = inhibition [9] 3.4%

CN1CCN(c2ccnc(-c3ccccc3C(F)(F)F)n2)CC1
inactive: Potency [1] > 11.4 µM | activity change, negative = inhibition [2] 8.46% | activity, negative = inhibition [10] 3.89% | Potency [12] > 46 µM | Potency [5] > 46 µM | Potency [6] | activity change, negative = inhibition [9] 3.24% | Potency [13]
-19.5%: max response [9, 14]
-14.8%: max response [9, 15]

CC(=O)N1CCC2(CC1)CCN(c1ncccn1)CC2
inactive: Potency [1] > 11.4 µM | activity change, negative = inhibition [2] -16.8% | activity change, negative = inhibition [4] -1.48% | activity, negative = inhibition [10] 10.5% | Potency [5] > 46 µM | Potency [6] | Potency [7] | activity change, negative = inhibition [9] 4.77%
8.06%: max response [9, 14]
17.2%: max response [9, 15]

CN(C)Cc1ccccc1-c1cncnc1NCc1ccccc1
10.2%: max response [9, 15]
9.37%: max response [9, 14]
inactive: Potency [1] > 11.4 µM | activity change, negative = inhibition [2] 9.42% | activity, negative = inhibition [10] -4.85% | Potency [12] > 46 µM | Potency [5] > 46 µM | Potency [6] | Potency [7] | activity change, negative = inhibition [9] 4.16% | Potency [13]

O=C(Nc1ccccc1)N1CCCC2(CCNCC2)C1
inactive: Potency [1] > 11.4 µM | activity change, negative = inhibition [2] -6.92% | activity change, negative = inhibition [4] 6.49% | activity, negative = inhibition [10] 4.83% | Potency [5] > 46 µM | Potency [6] | Potency [7] | Potency [8] | activity change, negative = inhibition [9] 3.78%
18%: max response [9, 14]
25%: max response [9, 15]

O=C(Nc1cccc(F)c1)N1CC[C@@]2(CCCN(C(=O)c3csnn3)C2)C1
inactive: Potency [1] > 11.4 µM | activity change, negative = inhibition [2] -13.9% | activity change, negative = inhibition [4] 20.4% | activity, negative = inhibition [10] -1.73% | Potency [5] > 46 µM | Potency [6] | Potency [7] | activity change, negative = inhibition [9] 3.72%
18.5%: max response [9, 15]
12.5%: max response [9, 14]

CC(C)CN1CC[C@@]2(CCCN(C(=O)c3cc(C(F)(F)F)cc(C(F)(F)F)c3)C2)C1
17.5%: max response [9, 15]
13.4%: max response [9, 14]
inactive: Potency [1] > 11.4 µM | activity change, negative = inhibition [2] -5.91% | activity, negative = inhibition [10] 11.2% | Potency [5] > 46 µM | Potency [6] | Potency [7] | Potency [8] | activity change, negative = inhibition [9] 1.55%

Source: PubChem BioAssay (NCATS)
